Among the data in PubChem BioAssay (NCATS) are Potency and outcome values, retold here.

Inconclusive results are not listed. Activity calls are given as the source filed them. Unless noted, calls come from the whole dose curve; as a rule, active = well fitted curve in the direction sought with a large enough effect; inconclusive = small, poorly fitted or top-dose-only effect, or another doubt; inactive = no such curve, though single readings can be large; an effect the other way counts as inactive or inconclusive.

Test [1] can be described thus: Cytometry Cell-Based qHTS for Inhibitors of the mTORC1 Signaling Pathway in MEF cells (AID 2668).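 Note: Tsc2-/- p53-/- mouse embryonic fibroblasts stably re-expressing wild-type Tsc2; percent cells positive for phospho-rpS6 Ser235/236 relative to propidium iodide stain; series mostly up to about 38 µM.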 An outline of the steps: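 Read-out: phospho-rpS6 Ser235/236 immunofluorescence normalized to propidium iodide intensity, scored as % active cells against a rapamycin (7.5 nM) threshold. Cells: Tsc2-/-, p53-/- MEFs stably expressing WT Tsc2, compound-treated 24 hrs at 37 degree Celsius.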
Background: Quantitative high-throughput screening tests each substance at several concentrations.

The nature of test [2]: Validation screen for inhibitors of Lassa infection (AID 463096; calls by dose curve).
Test [3] can be described thus: Validation screen for small molecules that induce DNA re-replication in MCF 10A normal breast cells (AID 463097). Note: nearly all actives have a fitted effect of over 60% in size. Note: potency is the fitted concentration of half-maximal effect. In outline:
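250 MCF 10A cells/well; compound pin-transferred; 48 hr, 37 C, 5% CO2; Hoechst 40 min; imaged 405/500-530 nm. Hits = more high-intensity nuclei.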

For test [4], the target named is Ubiquitin carboxyl-terminal hydrolase 2 (Homo sapiens) (UniProt O75604). In words: qHTS Validation Assay for Inhibitors of Ubiquitin-specific Protease USP2a Using CHOP2 as the Reporter (AID 463106). In outline: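 Readout was coupled fluorescence (Ex 485/Em 531 nm), read 60 min after adding 25 nM final Ub-CHOP2 and 25 nM reporter substrate. Beforehand, 10 nM final USP2 core had 30 min at RT with compound in pH 8.0 buffer. Curves were fitted after normalization to NEM and flagged for artifacts using time-zero reads.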

In test [5] the target is DNA polymerase III PolC-type (Bacillus subtilis (strain 168)) (UniProt P13267). Kind of test: qHTS Validation Assay for the Inhibitors of DNA Replication in Gram-Positive Bacteria (AID 485295).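 Note: reconstituted holoenzyme with PolC plus beta clamp SSB and primase; PicoGreen fluorescence of double-stranded DNA made on primed circular M13 template; series mostly up to about 57 µM.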 In outline: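 PicoGreen fluorescence (ex 480–485/em 535–540 nm) reports dsDNA synthesized on ssM13Gori template with dNTPs/NTPs. Enzyme: holoenzyme rebuilt from purified PolC, beta subunit, SSB and primase. Compound preincubated before substrate addition; RT throughout.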

The target of test [6] is Tumor susceptibility gene 101 protein (Homo sapiens) (UniProt Q99816). Kind of test: qHTS Validation Assay for Iinhibitors of HIV-1 Budding by Blocking the Interaction of PTAP/TSG101 (AID 485342; calls by dose curve). An outline of the steps:
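FP read-out: FITC-PTAP peptide, 50 nM final, binding Tsg101 binding domain, 10 uM final; 20 min r.t.; 10 mM HEPES pH 7.5, 0.15 M NaCl, 0.01% Tween 20, 3 mM EDTA, 0.1 mM TCEP.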

Test [7] is described as follows: qHTS Validation Assay to Find Inhibitors of Chronic Active B-Cell Receptor Signaling (AID 485345; active = well fitted curve in the direction sought with a large enough effect in the main read-out, with a control signal flat, not every such curve was filed as active; note: potency is the fitted concentration of half-maximal effect). In outline: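 Read-out: ratio of filter-corrected green (IkappaBalpha fusion) to red (native) luciferase signal in doxycycline-induced TMD8 cells after 4 h at 37C. Titration spanned 46 uM–3 nM; Data were normalised to basal cells and 10 uM MG-132 wells.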
Test [8] has as its target Beta-2 adrenergic receptor (Homo sapiens) (UniProt P07550). In words: qHTS validation assay of beta-arrestin-biased ligands of beta2-adrenergic receptor (AID 485366). An outline of the steps:
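Agonist activity is measured as luciferase luminescence downstream of beta-arrestin recruitment to recombinant beta2-AR in Tango cells. Exposure lasts 18 hr at 37 degrees C, and curves are categorized by r2, response size and activity.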

Test [9] is described as follows: Quantitative high throughput screen for delayed death inhibitors of the malarial parasite plastid, 96 hour incubation (AID 488745).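 Note: luciferase-expressing P. falciparum in erythrocytes at 2% hematocrit and 0.1% parasitemia; series mostly up to about 29 µM; nearly all actives have a fitted effect of over 70% in size.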 In outline:
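Luciferase-expressing P. falciparum, infected RBCs 2% Hct/0.1% parasitemia (final); 96 h cpd exposure, 37 C, 5% CO2; RPMI 1640 + 0.5% Albumax, bicarbonate, gentamycin. Readout: luminescence loss = growth inhibition.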

Test [10] addresses Thioredoxin reductase 1, cytoplasmic (Rattus norvegicus) (UniProt O89049). Kind of test: qHTS Assay for Substrates of Mammalian Selenoprotein Thioredoxin Reductase 1 (TrxR1) (AID 488772).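 Note: series mostly up to about 57 µM; a drop in NADPH fluorescence below the no-compound background marks a TrxR1 substrate.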 An outline of the steps: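 In this dual-purpose format, potential substrates are identified from the first fluorescence read after selenite addition, not from the 8-minute delta. Rat enzyme is preincubated with NADPH and then with compound at ~22 deg C.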

The target is the same in test [11]. In words: qHTS Assay for Inhibitors of Mammalian Selenoprotein Thioredoxin Reductase 1 (TrxR1) (AID 488773).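 Note: drop in NADPH fluorescence over an 8 min run after selenite addition; series mostly up to about 57 µM; nearly all actives have a fitted effect of over 40% in size.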 To be noted: Potency: inhibition. In outline:
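Inhibition is scored from the loss of NADPH fluorescence between first and last reads of an 8-min kinetic run. Selenite (400 uM) was the substrate, added after 15 min compound preincubation at room temperature.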

Test [12] deals with Flap endonuclease 1 (Homo sapiens) (UniProt P39748). Kind of test: qHTS Validation Assay for the Inhibitors of Human Flap endonuclease 1 (FEN1) (AID 488816). An outline of the steps: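 qHTS format: compounds and 10 nM FEN1 incubated 15 min at room temperature before adding 50 nM substrate. Cleavage followed by reads at 0 and 15 min; normalized data fitted to a four-parameter Hill curve.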

The target of test [13] is M-phase phosphoprotein 8 (Homo sapiens) (UniProt Q99549). Kind of test: qHTS Validation Assay for Inhibitors for MPP8 Chromodomain Interactions with Methylated Histone Tails (AID 488949).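 Note: AlphaScreen signal from MPP8 chromodomain bound to biotinylated H3K9me3 peptide; top concentration of the series differs between compounds; nearly all actives have a fitted effect of over 55% in size.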 An outline of the steps:
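AlphaScreen read-out: streptavidin donor and nickel chelate acceptor beads (final 10 ug/mL), 30 min in the dark at RT. Complex of 50 nM MPP8 and 50 nM b-H3(1-18)K9me3 peptide had been exposed to compounds for 30 min beforehand.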

Test [14] deals with Methanococcus maripaludis chaperonin (MmCpn) (UniProt Q6LX38). Kind of test: High-Throughput Screening for Modulators of Cytosolic Chaperonin Activity: MmCpn Primary Screen (AID 488978). An outline of the steps: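 ADP formation read by HTRF Transcreener, 665/590 nm emission after 320 nm excitation. Enzyme: archaeal chaperonin at 50 nM final; substrate ATP 30 uM final; 10 min, 37C, after 5 min compound preincubation at RT.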

The target of test [15] is Transient receptor potential cation channel subfamily V member 1 (Homo sapiens) (UniProt Q8NER1). Kind of test: HTS Assay for Compounds that Act as Enhancers of the Vanilloid Receptor 1 (AID 488979). An outline of the steps: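 Calcium influx kinetics via Fluo-8 (480/520 nm) in TRPV1-expressing cells, 2000/well cultured overnight at 35.5C. Compound-alone read 3 min (agonist phase), followed by EC20 capsaicin challenge for 2 min (enhancer phase).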

The target in test [16] is Thyrotropin receptor (Homo sapiens) (UniProt P16473). In words: qHTS Assay for Antagonists of the Thyroid Stimulating Hormone Receptor (AID 488980). Note: series mostly up to about 58 µM. An outline of the steps:
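TSHR-HEK293 cells; 70 uM RO 20-1724 PDE inhibitor; compound + EC80 TSH (4 nM final); anti-cAMP cryptate antibody/cAMP-d2 in lysis buffer, 30 min RT; HTRF 665/620 nm read.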

Test [17] deals with D(1A) dopamine receptor (Homo sapiens) (UniProt P21728). In words: HTS Assay for Allosteric Agonists of the Human D1 Dopamine Receptor: Primary Screen for Agonists (AID 488981). An outline of the steps: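 Calcium flux in an inducible, force-coupled HEK293 Trex D1 line (overnight at 30 C): agonist mode is the 180 s kinetic read after compound; potentiator mode is the following 180 s read after dopamine at EC20.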

In test [18] the target is ATP-dependent 6-phosphofructokinase (Trypanosoma brucei brucei) (UniProt O15648). Kind of test: qHTS Validation Assay to Find Inhibitors of T. brucei phosphofructokinase (AID 485368). An outline of the steps: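 Inhibition derived from concentration-response curves of luminescence, ranked by r2, response size and curve class; the underlying reaction used 1.25 nM PFK, 0.1 mM ATP and 0.5 mM F6P, 45 min, room temperature.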

A short description of test [19]: Quantitative high throughput screen for delayed death inhibitors of the malarial parasite plastid, 48 hour incubation (AID 488752). Note: nearly all actives have a fitted effect of over 65% in size. Note: potency is the fitted concentration of half-maximal effect. An outline of the steps: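 Luciferase-expressing P. falciparum in RBCs, 2% Hct, 0.1% parasitemia final; RPMI 1640 + 0.5% Albumax; 48 h, 37 C, 5% CO2; luminescence readout, signal drop = growth inhibition.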
For test [20], the target named is Chromobox protein homolog 1 (Homo sapiens) (UniProt P83916). Kind of test: qHTS Validation Assay for Inhibitors of HP1-beta Chromodomain Interactions with Methylated Histone Tails (AID 488953).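 Note: loss of AlphaScreen luminescence from HP1-beta binding biotinylated H3K9me3 peptide; series mostly up to about 110 µM; nearly all actives have a fitted effect of over 50% in size.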 An outline of the steps: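 AlphaScreen proximity readout: streptavidin donor and Ni-chelate acceptor beads, 10 ug/mL final, 30 min dark, RT. Complex of 50 nM HP1-beta and 50 nM b-H3(1-18)K9me3 formed 30 min, then compound-treated 30 min; PBS pH 7.4/0.01% Tween-20.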
Chain of Chromobox protein homolog 1 (Homo sapiens) (P83916 whole entry, looked up): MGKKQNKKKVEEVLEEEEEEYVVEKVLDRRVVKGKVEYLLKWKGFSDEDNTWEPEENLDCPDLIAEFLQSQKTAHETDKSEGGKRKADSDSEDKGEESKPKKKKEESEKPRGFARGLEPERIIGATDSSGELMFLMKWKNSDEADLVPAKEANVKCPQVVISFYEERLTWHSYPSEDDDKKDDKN

Chain of M-phase phosphoprotein 8 (Homo sapiens) (Q99549 whole entry, looked up): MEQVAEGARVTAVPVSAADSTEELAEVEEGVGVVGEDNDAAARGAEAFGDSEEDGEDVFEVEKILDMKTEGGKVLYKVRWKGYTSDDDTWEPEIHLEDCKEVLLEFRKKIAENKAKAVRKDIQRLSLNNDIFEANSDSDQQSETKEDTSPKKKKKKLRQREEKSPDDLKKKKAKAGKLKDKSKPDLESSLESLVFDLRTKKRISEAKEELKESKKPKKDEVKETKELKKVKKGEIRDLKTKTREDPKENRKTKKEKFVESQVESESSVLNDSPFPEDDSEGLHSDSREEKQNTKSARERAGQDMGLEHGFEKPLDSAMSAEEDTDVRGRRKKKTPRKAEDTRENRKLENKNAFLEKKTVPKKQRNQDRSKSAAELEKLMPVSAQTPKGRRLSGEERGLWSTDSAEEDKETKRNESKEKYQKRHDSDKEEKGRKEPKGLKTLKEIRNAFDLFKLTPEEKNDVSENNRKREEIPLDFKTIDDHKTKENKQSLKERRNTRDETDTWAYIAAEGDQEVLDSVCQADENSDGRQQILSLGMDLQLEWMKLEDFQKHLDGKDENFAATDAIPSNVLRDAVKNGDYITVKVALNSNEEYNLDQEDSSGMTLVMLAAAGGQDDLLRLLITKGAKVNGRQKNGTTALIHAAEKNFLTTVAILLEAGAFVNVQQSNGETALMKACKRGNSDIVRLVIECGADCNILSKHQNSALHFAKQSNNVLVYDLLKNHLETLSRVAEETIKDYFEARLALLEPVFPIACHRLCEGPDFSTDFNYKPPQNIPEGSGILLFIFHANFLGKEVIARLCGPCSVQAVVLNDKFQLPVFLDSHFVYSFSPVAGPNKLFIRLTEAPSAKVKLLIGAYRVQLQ
Chain of Thioredoxin reductase 1, cytoplasmic (Rattus norvegicus) (O89049 whole entry, looked up): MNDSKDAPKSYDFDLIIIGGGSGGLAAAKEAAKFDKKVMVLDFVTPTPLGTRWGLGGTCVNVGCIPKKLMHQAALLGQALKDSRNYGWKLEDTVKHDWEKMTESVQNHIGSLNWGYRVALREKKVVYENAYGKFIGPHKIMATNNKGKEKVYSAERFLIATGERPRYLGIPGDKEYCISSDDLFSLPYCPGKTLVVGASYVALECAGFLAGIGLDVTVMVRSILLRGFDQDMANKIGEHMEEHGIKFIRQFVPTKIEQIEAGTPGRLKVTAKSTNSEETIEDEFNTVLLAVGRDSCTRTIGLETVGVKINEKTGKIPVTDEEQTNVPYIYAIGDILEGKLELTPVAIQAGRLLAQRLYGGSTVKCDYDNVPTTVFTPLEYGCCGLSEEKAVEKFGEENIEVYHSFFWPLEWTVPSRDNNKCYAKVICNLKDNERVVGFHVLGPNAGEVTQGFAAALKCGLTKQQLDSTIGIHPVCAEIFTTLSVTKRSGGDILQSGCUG
Chain of Ubiquitin carboxyl-terminal hydrolase 2 (Homo sapiens) (O75604 whole entry, looked up): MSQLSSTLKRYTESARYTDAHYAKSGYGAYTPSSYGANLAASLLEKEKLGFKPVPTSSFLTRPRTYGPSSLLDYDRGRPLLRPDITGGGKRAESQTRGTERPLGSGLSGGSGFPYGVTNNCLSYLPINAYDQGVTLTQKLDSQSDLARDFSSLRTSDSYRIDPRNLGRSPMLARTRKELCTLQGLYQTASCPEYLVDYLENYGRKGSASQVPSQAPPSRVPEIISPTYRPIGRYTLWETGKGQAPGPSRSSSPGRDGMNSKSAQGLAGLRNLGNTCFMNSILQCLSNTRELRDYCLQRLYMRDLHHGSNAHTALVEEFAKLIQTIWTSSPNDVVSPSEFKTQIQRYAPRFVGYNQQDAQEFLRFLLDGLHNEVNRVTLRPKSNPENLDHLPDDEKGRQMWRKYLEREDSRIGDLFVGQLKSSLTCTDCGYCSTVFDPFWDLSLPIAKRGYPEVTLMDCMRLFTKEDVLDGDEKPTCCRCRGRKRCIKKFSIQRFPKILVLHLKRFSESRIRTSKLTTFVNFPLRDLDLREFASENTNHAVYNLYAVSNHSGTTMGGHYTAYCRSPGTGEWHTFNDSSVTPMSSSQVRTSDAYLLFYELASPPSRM
Chain of Thyrotropin receptor (Homo sapiens) (P16473 whole entry, looked up): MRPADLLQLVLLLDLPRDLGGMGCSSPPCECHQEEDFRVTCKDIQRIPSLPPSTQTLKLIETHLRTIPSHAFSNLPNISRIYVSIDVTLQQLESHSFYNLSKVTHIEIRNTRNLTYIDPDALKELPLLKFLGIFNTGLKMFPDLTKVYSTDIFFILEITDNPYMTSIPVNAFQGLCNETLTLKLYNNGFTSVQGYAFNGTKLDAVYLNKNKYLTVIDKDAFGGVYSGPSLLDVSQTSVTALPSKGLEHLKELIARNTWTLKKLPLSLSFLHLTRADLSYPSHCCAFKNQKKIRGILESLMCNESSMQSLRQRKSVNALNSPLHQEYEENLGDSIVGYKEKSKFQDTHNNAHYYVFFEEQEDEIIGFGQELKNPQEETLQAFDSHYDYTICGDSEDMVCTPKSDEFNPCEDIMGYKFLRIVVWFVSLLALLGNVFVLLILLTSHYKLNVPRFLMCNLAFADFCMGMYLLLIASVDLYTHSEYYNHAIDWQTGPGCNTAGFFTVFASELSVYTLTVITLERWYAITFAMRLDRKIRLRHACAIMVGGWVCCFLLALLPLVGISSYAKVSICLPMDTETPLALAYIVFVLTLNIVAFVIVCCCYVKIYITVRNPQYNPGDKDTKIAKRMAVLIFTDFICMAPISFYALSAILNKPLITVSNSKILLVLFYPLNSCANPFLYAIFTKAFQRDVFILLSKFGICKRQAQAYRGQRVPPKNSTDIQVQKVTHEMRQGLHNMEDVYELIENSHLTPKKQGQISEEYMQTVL
Chain of D(1A) dopamine receptor (Homo sapiens) (P21728 whole entry, looked up): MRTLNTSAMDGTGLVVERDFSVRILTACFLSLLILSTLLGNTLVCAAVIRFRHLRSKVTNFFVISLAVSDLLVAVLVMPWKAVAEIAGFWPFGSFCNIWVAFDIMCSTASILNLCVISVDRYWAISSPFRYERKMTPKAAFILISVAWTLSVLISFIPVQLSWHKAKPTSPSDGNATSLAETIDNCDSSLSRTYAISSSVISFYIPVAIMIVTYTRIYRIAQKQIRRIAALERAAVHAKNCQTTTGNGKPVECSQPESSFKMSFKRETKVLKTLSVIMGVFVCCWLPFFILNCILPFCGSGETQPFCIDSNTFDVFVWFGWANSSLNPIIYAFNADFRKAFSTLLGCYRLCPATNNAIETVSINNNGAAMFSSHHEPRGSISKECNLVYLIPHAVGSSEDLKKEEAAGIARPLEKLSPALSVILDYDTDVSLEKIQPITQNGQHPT
Chain of Beta-2 adrenergic receptor (Homo sapiens) (P07550 whole entry, looked up): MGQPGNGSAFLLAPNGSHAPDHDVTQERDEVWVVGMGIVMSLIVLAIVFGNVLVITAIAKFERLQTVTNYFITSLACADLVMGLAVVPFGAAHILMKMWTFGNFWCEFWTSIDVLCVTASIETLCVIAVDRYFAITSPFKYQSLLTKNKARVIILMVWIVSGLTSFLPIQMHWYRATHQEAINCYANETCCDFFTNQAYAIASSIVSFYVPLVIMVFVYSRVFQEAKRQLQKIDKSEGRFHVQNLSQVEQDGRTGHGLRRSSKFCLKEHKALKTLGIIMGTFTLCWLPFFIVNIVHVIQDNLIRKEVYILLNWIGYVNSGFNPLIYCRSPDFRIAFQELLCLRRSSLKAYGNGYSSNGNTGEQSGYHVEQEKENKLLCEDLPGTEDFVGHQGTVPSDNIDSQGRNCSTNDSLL
Chain of Transient receptor potential cation channel subfamily V member 1 (Homo sapiens) (Q8NER1 whole entry, looked up): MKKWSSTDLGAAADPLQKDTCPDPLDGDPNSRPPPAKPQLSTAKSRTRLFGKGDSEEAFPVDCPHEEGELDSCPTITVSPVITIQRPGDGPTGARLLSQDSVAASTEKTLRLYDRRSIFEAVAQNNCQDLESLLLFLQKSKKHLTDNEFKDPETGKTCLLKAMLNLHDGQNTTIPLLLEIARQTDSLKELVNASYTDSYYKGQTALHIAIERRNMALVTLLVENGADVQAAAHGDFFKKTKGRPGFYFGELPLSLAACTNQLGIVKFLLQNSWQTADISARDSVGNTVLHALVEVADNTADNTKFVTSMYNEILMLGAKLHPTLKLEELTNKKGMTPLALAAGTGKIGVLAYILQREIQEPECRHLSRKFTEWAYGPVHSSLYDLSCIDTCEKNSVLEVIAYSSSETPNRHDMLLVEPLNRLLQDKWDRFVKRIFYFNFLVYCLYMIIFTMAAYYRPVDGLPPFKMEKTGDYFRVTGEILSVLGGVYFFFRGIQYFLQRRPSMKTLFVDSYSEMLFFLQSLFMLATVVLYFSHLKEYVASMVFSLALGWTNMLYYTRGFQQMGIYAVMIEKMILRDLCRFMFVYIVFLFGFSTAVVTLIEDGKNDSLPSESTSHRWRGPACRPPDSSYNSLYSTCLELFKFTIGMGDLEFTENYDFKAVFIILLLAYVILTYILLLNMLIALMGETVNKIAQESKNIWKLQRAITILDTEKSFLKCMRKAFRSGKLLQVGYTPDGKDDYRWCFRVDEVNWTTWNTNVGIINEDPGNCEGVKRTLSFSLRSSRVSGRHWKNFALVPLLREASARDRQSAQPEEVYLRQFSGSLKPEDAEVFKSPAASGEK
Chain of Tumor susceptibility gene 101 protein (Homo sapiens) (Q99816 whole entry, looked up, the tested form may be a part): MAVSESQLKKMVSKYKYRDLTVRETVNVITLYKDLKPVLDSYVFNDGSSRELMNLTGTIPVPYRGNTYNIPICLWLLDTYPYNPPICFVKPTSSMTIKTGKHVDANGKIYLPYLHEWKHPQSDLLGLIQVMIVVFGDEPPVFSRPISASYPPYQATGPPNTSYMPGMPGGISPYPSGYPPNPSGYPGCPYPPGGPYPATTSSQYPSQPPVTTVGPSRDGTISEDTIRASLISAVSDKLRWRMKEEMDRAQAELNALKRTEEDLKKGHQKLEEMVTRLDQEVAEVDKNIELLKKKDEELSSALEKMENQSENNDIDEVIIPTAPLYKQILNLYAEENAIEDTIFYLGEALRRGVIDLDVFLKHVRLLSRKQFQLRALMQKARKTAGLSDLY

Consider `COC(=O)N1CCN(C(=O)Cc2ccc(Cl)c(Cl)c2)C(CN2CCCC2)C1` (stereo unspecified), for which the Potency result in test [1], in [2], in [3], in test [4], in test [5] and in test [7] was “inactive” in each case. Also, the Potency result in test [9], in test [11], in test [12], in test [13] and in test [17] was “inactive” in each case. Besides, the compound was called inactive in test [6], in test [8], in test [10], in test [14], in test [15] and in [16].
For the compound `CCCN(CCC)[C@@H]1CCc2cccc(O)c2C1`, the Potency entry in [1], in test [2], in [3], in test [4], in test [5] and in test [7] was “inactive” each time. In addition, the Potency result in [18], in test [11], in [12], in test [13] and in test [17] was “inactive” throughout. For the same compound, the result in test [6], in test [8], in [10], in [14], in test [15] and in [16] was inactive.
On to `C/C(O)=C(\C#N)C(=O)Nc1cc(Br)ccc1Br`, for which the Potency result in test [1], in test [2], in test [3], in test [4], in [5] and in [9] was “inactive” each time. In addition, the Potency entry in test [19], in test [11], in test [12], in test [13] and in test [17] was “inactive” each time. The compound was classed as inactive in [6], in [8], in test [10], in [14], in [15] and in [16].
For the compound `CCCN(CCC)C1CCc2cccc(O)c2C1` (stereo unspecified), the Potency entry in test [1], in [2], in test [3], in test [4], in test [5] and in [7] was “inactive” each time. Moreover, the Potency entry in test [9], in test [19], in test [11], in test [12], in test [13] and in test [20] was “inactive” each time. Besides, in [17], the Potency result is “inactive”. For the same compound, the compound was called inactive in test [6], in test [8], in [10], in test [14], in test [15] and in test [16].
Consider `C[C@]12Cc3cn4c(nc3C=C1CCC1C2CC[C@@]2(C)[C@H]1CC[C@@]2(O)C#N)nc1ccccc14` (stereo partly specified), for which the Potency result in [1], in [2], in test [4], in [5], in test [11] and in test [12] was “inactive” throughout. Further, the Potency result in [13], in test [20] and in test [17] was “inactive” in each case. In addition, the Potency in test [3] is 12.6 µM (active); in test [7], 13 µM (active); in [19], 3.7 µM (active). Moreover, the outcome in test [6], in test [8], in test [10], in test [14], in test [15] and in test [16] was inactive.
In the case of `CCCN(CCC)C1Cc2cc(OC)c(OC)cc2C1`, the Potency entry in test [1], in [2], in [3], in test [4], in [5] and in test [7] was “inactive” each time. Moreover, the Potency entry in [9], in [19], in test [11], in test [12], in [13] and in [20] was “inactive” each time. Also, the compound was called inactive in test [6], in [8], in [10], in [14], in [15] and in test [16].
